Experimental data taken from PubChem BioAssay AID1835 (Johns Hopkins Ion Channel Center, 2009).
The whole screen tested about 2,400 compounds, of which about 750 (31%) were called active. This is one part of the list. Unmarked numbers belong to inactive results.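 The calls were made as follows: active = median signal gain over dofetilide-blocked control wells reaching their mean plus 3 SD, so readout 1 at least 0; inactive = the rest.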

target: Voltage-gated inwardly rectifying potassium channel KCNH2 (Homo sapiens) (UniProt Q12809); test: hERG protection against dofetilide inhibition, confirmation, cell-based, thallium flux, duplicate retest, dofetilide IC70 (AID 1835); conditions: hERG cell line, FluxOR thallium flux, dofetilide-blocked; at 10 µM; stronger effect = higher value
Sequence (Q12809 whole entry, looked up): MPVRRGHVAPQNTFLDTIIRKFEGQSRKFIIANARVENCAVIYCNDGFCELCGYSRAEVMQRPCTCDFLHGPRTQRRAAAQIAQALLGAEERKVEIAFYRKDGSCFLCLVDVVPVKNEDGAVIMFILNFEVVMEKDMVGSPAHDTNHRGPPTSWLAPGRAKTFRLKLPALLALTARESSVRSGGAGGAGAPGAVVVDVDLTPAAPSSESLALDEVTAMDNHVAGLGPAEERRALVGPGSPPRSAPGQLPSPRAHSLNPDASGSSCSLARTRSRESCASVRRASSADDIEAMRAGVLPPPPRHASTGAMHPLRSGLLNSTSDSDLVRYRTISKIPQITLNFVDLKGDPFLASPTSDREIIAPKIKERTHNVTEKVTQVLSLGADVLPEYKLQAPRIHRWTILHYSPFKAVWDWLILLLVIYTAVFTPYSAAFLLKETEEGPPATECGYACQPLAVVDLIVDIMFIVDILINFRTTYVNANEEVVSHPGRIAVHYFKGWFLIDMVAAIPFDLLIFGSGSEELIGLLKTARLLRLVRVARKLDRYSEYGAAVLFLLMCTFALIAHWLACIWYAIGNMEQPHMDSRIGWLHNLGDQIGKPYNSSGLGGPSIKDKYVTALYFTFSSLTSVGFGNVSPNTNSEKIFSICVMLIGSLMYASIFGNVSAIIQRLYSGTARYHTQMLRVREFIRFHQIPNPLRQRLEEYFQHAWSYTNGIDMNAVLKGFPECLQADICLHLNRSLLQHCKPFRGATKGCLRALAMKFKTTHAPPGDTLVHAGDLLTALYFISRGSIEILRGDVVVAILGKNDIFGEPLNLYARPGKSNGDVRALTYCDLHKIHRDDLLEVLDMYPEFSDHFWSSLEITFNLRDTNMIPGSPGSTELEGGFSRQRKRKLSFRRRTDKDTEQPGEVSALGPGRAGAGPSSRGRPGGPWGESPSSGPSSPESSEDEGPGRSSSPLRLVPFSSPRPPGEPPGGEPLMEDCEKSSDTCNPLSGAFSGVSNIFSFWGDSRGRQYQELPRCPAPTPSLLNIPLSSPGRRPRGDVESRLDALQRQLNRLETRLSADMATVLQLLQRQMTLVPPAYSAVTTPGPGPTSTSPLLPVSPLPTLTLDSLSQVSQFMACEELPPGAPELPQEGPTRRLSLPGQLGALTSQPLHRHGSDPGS

**Q.** Which activity increase over dofetilide control, less the hit threshold does the source give for `CC(C)OC(=O)c1c(NC(=O)c2ccco2)sc2c1CCCCC2` here?
**A.** -12%

**Q.** `O=[N+]([O-])c1ccc(-c2ccc(/C=N/n3cnnc3)o2)c(Br)c1` was tested. Which activity increase over dofetilide control, less the hit threshold did it give?
**A.** 12% (active)

**Q.** Which activity increase over dofetilide control, less the hit threshold does the source give for `CC(=O)N1CCc2cc(S(=O)(=O)N3c4ccccc4CC3C)ccc21` (centres undefined) here?
**A.** -14%

**Q.** For `COc1ccc(-c2nc(-c3ccccn3)ncc2S(C)(=O)=O)cc1`, which activity increase over dofetilide control, less the hit threshold is on record?
**A.** -15%

**Q.** For `Cn1c(=O)c(Sc2ccccc2)c(O)c2ccccc21`, which activity increase over dofetilide control, less the hit threshold is on record?
**A.** 2% (active)

**Q.** With `O=C(O)c1c2c(nc3ccccc13)/C(=C/c1cccc([N+](=O)[O-])c1)CCC2` as the compound, how does the activity increase over dofetilide control, less the hit threshold read?
**A.** -18%

**Q.** `O=[N+]([O-])c1ccc(Nc2ccccc2F)nc1` was tested. Which activity increase over dofetilide control, less the hit threshold did it give?
**A.** -3%

**Q.** For `Cc1nn(CCC#N)c2nc(-c3ccccc3)cc(C(F)(F)F)c12`, which activity increase over dofetilide control, less the hit threshold is on record?
**A.** -11%

**Q.** Which activity increase over dofetilide control, less the hit threshold does the source give for `COc1ccc(C(=O)NC(=S)N(C)C2CCCCC2)cc1Br` here?
**A.** -5%

**Q.** With `C/C(=N/NC(=S)Nc1cccc(C)c1)c1cccc([N+](=O)[O-])c1` as the compound, how does the activity increase over dofetilide control, less the hit threshold read?
**A.** -1%

**Q.** For `O=c1c2ccccc2[nH]c(=S)n1C1CCCCC1`, which activity increase over dofetilide control, less the hit threshold is on record?
**A.** 2% (active)

**Q.** How did the activity increase over dofetilide control, less the hit threshold turn out when `O=C1NCC(=O)N2C(c3ccccc3)c3[nH]c4ccccc4c3C[C@@H]12` (some centres undefined) was run?
**A.** -22%

**Q.** `CCOC(=O)C(=CNc1cccc(C)n1)C(=O)OCC` was tested. Which activity increase over dofetilide control, less the hit threshold did it give?
**A.** 5% (active)

**Q.** With `Cc1ccc(/C=N/NC(=O)c2cc(-c3ccncc3)nc3ccccc23)o1` as the compound, how does the activity increase over dofetilide control, less the hit threshold read?
**A.** -22%

**Q.** Which activity increase over dofetilide control, less the hit threshold does the source give for `CCCCOC(=O)c1ccc(NC(=S)NC(=O)c2c(Cl)cnn2C)cc1` here?
**A.** -11%

**Q.** For `O=C(NC(=S)N1CCc2ccccc21)c1ccco1`, which activity increase over dofetilide control, less the hit threshold is on record?
**A.** -11%

**Q.** For `CCOC(=O)c1cccc(C(=O)Nc2nc3ccc(OC)cc3s2)n1`, which activity increase over dofetilide control, less the hit threshold is on record?
**A.** -14%

**Q.** Which activity increase over dofetilide control, less the hit threshold does the source give for `Cc1csc(NC(=S)NC(=O)c2ccccc2)n1` here?
**A.** 10% (active)

**Q.** With `COc1ccc(S(=O)(=O)Nc2cccnc2)cc1` as the compound, how does the activity increase over dofetilide control, less the hit threshold read?
**A.** -11%

**Q.** How did the activity increase over dofetilide control, less the hit threshold turn out when `COc1ccc(CCNC(=O)C2CCCN(S(C)(=O)=O)C2)cc1` (centres undefined) was run?
**A.** -15%

**Q.** Which activity increase over dofetilide control, less the hit threshold does the source give for `N#C/C(=N/Nc1ccc([N+](=O)[O-])cc1)C(=N)N1CCCCC1` here?
**A.** -20%

**Q.** Which activity increase over dofetilide control, less the hit threshold does the source give for `COc1ccccc1C(=O)NNC(=O)C(=O)Nc1ccc(C)cc1` here?
**A.** 77% (active)

**Q.** Which activity increase over dofetilide control, less the hit threshold does the source give for `O=C(/C=C/c1ccccc1)Nc1ccc(S(=O)(=O)N2CCOCC2)cc1` here?
**A.** -10%

**Q.** With `Cc1ccc(/C=N/NC(=O)c2cc3ccccc3cc2O)o1` as the compound, how does the activity increase over dofetilide control, less the hit threshold read?
**A.** 37% (active)

**Q.** How did the activity increase over dofetilide control, less the hit threshold turn out when `COc1ccc(NC(=S)Nc2ccccn2)cc1` was run?
**A.** -11%

**Q.** With `CC(C)C(=O)Nc1ccc2c(c1)Cc1cc(NC(=O)C(C)C)ccc1-2` as the compound, how does the activity increase over dofetilide control, less the hit threshold read?
**A.** -3%

**Q.** Which activity increase over dofetilide control, less the hit threshold does the source give for `CCOC(=O)c1sc(NN=C(C(=O)OC)C(=O)OC)c(C(=O)OCC)c1C` here?
**A.** 19% (active)

**Q.** With `Cc1ccc(NC(=O)CSc2nnc(C3CC3)n2CC2CCCO2)c(C)c1` (centres undefined) as the compound, how does the activity increase over dofetilide control, less the hit threshold read?
**A.** -14%

**Q.** Which activity increase over dofetilide control, less the hit threshold does the source give for `CC(C)(C)c1csc(NNC(=O)c2ccc(Cl)cc2)n1` here?
**A.** -3%
